HT1080 IDH1KD tx: toxicity to HT-1080 IDH1 knockdown cells (counter line); HT-1080 IDH1 knockdown viability, ATP luminescence, 48 h; Potency, µM (series often up to 46.1 µM), usual class: cytotoxic; 360,000 tested, 2% active
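Using the IDH1-knockdown HT-1080 line run in the same batch and compound series as the NT line, viability after 48 h at 37 °C was determined by CellTiter-Glo luminescence and expressed as % activity.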
MCF10A rerep: induces DNA re-replication in MCF 10a normal breast cells. MCF 10A DNA re-replication, Hoechst nuclear intensity, 48 h. Potency, µM (doses to about 46.1 µM), usual class: activators. 350,000 tested, 2.9% active. AID 624296; note: nearly all actives have a fitted effect of over 50% in size
KB-3-1 cytotox: KB-3-1 parental cell cytotoxicity | 400,000 tested, 1.4% active | KB-3-1 viability, CellTiter-Glo ATP luminescence, 72 h | Potency, µM (highest dose often 46.1 µM), most hits filed as cytotoxic; note: nearly all actives have a fitted effect of over 60% in size
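Cells are dispensed, compounds pinned in, plates held at 37 °C for 72 h, then CellTiter-Glo is added and luminescence read after 10 minutes. Cell line: parental KB-3-1 in phenol-red-free DMEM, 10% FBS.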
HT1080-NT tox: kills 2HG-producing HT-1080-NT fibrosarcoma cells. 360,000 tested, 1.6% active. AID 686970. Potency, µM (series often up to 46.1 µM), most hits filed as cytotoxic. HT-1080-NT fibrosarcoma viability, CellTiter-Glo ATP luminescence, 48 h;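 note: NT is the 2HG producing partner of a matched IDH1 knockdown line; nearly all actives have a fitted effect of over 55% in size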
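Luminescent CellTiter-Glo readout after 48 hours of compound exposure at 37 degrees C defined viability of HT-1080-NT cells. Activity was normalized to DMSO wells and cell-free media wells; concentration-response curves were fitted and assigned curve classes.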
KB-V1 cytotox: KB-V1 MDR subline cytotoxicity; KB-V1 MDR cells viability, CellTiter-Glo, 72 h; Potency, µM (titrated, usually from 46.1 µM), actives largely listed as cytotoxic; 400,000 tested, 3.4% active; AID 1347076; note: nearly all actives have a fitted effect of over 60% in size
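qHTS viability screen in drug-selected KB-V1 MDR cells: 72 h compound treatment at 37 degrees C, ATP luminescence end point.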
SW480 rereplic: DNA re-replication induction in SW480 cells; 340,000 tested, 1.8% active; AID 624297; SW480 DNA re-replication, Hoechst DNA content imaging, 48 h; Potency, µM (doses to about 46.1 µM), hits mostly activators; note: nearly all actives have a fitted effect of over 55% in size
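250 cells/well; 23 nL cpd via pin tool; 48 hr, 37 C, 5% CO2; Hoechst 40 min; imager read of total nuclear intensity, ex 405/em 500-530 nm.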
Hits are given with their value; ! = not confirmed by another sample; [ ] = another dose, or the depositor's remark. Only some compounds are listed: those with a hit (about 8% of all), similar ones and a draw of the others. Calls come from the whole dose curve; as a rule, active = well fitted curve in the direction sought with a large enough effect; inconclusive = small, poorly fitted or top-dose-only effect, or another doubt; inactive = no such curve, though single readings can be large; an effect the other way counts as inactive or inconclusive.

`Cc1nn(-c2ccccc2)c2c1P(=O)(O)/C(=C1\N(C)c3ccccc3C1(C)C)C=N2` gave HT1080 IDH1KD tx inactive, MCF10A rerep 11.6µM, KB-3-1 cytotox inactive, HT1080-NT tox inactive, KB-V1 cytotox inactive and SW480 rereplic inactive.
`Cc1ccc(-c2nc3ccccc3c(=O)n2-c2cc(C)ccn2)cc1` gave HT1080 IDH1KD tx inactive, MCF10A rerep inactive, KB-3-1 cytotox inactive, HT1080-NT tox inactive, KB-V1 cytotox 15µM and SW480 rereplic inactive.
Screening COc1ccc(CN2CCNCC2)cc1 returned HT1080 IDH1KD tx inactive, MCF10A rerep inactive, KB-3-1 cytotox inactive, HT1080-NT tox inactive, KB-V1 cytotox inactive and SW480 rereplic inactive.
`COc1cc2c(cc1OC)-c1c(OC)c(OC)c(OC)c3ccnc(c13)C2=O` gave HT1080 IDH1KD tx inactive, MCF10A rerep inconclusive, KB-3-1 cytotox inactive, HT1080-NT tox inactive, KB-V1 cytotox inconclusive and SW480 rereplic 8.2µM.
O=C(O)c1c[nH]c2ccc(S(=O)(=O)N(CCCl)CCCl)cc12 was read as HT1080 IDH1KD tx inactive, MCF10A rerep inactive, KB-3-1 cytotox inactive, HT1080-NT tox inactive, KB-V1 cytotox inactive and SW480 rereplic inactive.
Screening NC(Cc1ccc(F)cc1)c1csc(Nc2ccccn2)n1 (centres undefined) returned HT1080 IDH1KD tx 23µM, KB-3-1 cytotox inactive, HT1080-NT tox inconclusive and KB-V1 cytotox inconclusive.
`O=[N+]([O-])c1ccc(CN2CC=C(c3ccccc3)CC2)cc1` gave HT1080 IDH1KD tx inactive, MCF10A rerep inactive, KB-3-1 cytotox inactive, HT1080-NT tox inactive, KB-V1 cytotox inactive and SW480 rereplic inactive.
`O=[N+]([O-])c1oc2ccc3ccccc3c2c1CCO` gave HT1080 IDH1KD tx inconclusive, MCF10A rerep 5.17µM, KB-3-1 cytotox inconclusive, HT1080-NT tox inconclusive, KB-V1 cytotox 5.8µM and SW480 rereplic inconclusive.
Screening C=C1CC[C@@]2(O)[C@H]3Cc4ccc(O)c5c4[C@@]2(CCN3CC2CC2)[C@H]1O5 returned HT1080 IDH1KD tx inactive, MCF10A rerep inactive, KB-3-1 cytotox inactive, HT1080-NT tox inactive, KB-V1 cytotox inactive and SW480 rereplic inactive.
O=S(=O)(c1ccccc1)N1Cc2ccccc2-n2nncc2C1 was read as HT1080 IDH1KD tx inactive, KB-3-1 cytotox inactive, HT1080-NT tox inactive and KB-V1 cytotox inconclusive.
For S=c1[nH]c2ccccc2[nH]1 the results were HT1080 IDH1KD tx inactive, MCF10A rerep inactive, KB-3-1 cytotox inactive, HT1080-NT tox inactive, KB-V1 cytotox inactive and SW480 rereplic inactive.
For O=C(Nc1nccs1)c1c(O)c2c(n(Cc3ccco3)c1=O)CCCC2 the results were HT1080 IDH1KD tx inactive, MCF10A rerep inactive, KB-3-1 cytotox inconclusive, HT1080-NT tox inactive, KB-V1 cytotox 12µM and SW480 rereplic inactive.
For C=CCn1c(O)c(C(C)=NCc2cc(OC)cc(OC)c2)c(=O)[nH]c1=O the results were HT1080 IDH1KD tx 5.8µM, MCF10A rerep inconclusive, KB-3-1 cytotox 5.17µM, HT1080-NT tox 3.66µM, KB-V1 cytotox 3.26µM and SW480 rereplic inactive.
`O=c1c2ccccc2nc(/C=C/c2ccc(O)cc2)n1-c1ccc(O)cc1` gave HT1080 IDH1KD tx inactive, MCF10A rerep 23µM, KB-3-1 cytotox inactive, HT1080-NT tox inactive, KB-V1 cytotox inactive and SW480 rereplic inactive.
Clc1ccc(C[n+]2c(-c3ccccc3)cc(-c3ccccc3)cc2-c2ccccc2)cc1 was read as HT1080 IDH1KD tx 10µM, MCF10A rerep inconclusive, KB-3-1 cytotox 10µM, HT1080-NT tox 16µM, KB-V1 cytotox inactive and SW480 rereplic inactive.
`CN1C2CCC1/C(=C/c1ccccn1)C(=O)/C2=C\c1ccccn1` gave HT1080 IDH1KD tx 0.82µM, MCF10A rerep inconclusive, KB-3-1 cytotox 0.92µM, HT1080-NT tox 1.16µM, KB-V1 cytotox inconclusive and SW480 rereplic inconclusive.
For O=C(NCCCN1CCCC1)c1ccc2c(c1)N(Cc1cccc(Cl)c1)C(=O)c1ccccc1S2=O (centres undefined) the results were HT1080 IDH1KD tx inconclusive, MCF10A rerep inactive, KB-3-1 cytotox inactive, HT1080-NT tox 16µM, KB-V1 cytotox inactive and SW480 rereplic inactive.
`COc1ccc(N=C(C)c2c(O)[nH]c(=O)[nH]c2=O)cc1` gave HT1080 IDH1KD tx inconclusive, MCF10A rerep inconclusive, KB-3-1 cytotox inactive, HT1080-NT tox inconclusive, KB-V1 cytotox inconclusive and SW480 rereplic inactive.
For Cc1cccc(C(O)(C(=O)NNC(=O)CN2CCN(C)CC2)c2cccc(C)c2)c1 the results were HT1080 IDH1KD tx inactive, MCF10A rerep inactive, KB-3-1 cytotox inactive, HT1080-NT tox inactive, KB-V1 cytotox inactive and SW480 rereplic inactive.
Screening CC(C)(C)C(=O)c1cn(CC(=O)NCc2ccco2)c2ccccc12 returned HT1080 IDH1KD tx inactive, MCF10A rerep inactive, KB-3-1 cytotox inactive, HT1080-NT tox inactive, KB-V1 cytotox inactive and SW480 rereplic inactive.
COc1cc(C2C(C#N)=C(N)Oc3cc(O)ccc32)cc(OC)c1OC (centres undefined) was read as HT1080 IDH1KD tx inconclusive, MCF10A rerep inactive, KB-3-1 cytotox 2.9µM, HT1080-NT tox 0.56µM, KB-V1 cytotox inconclusive and SW480 rereplic inactive.
For Cc1ccc(O)c([C@H](CCN(C(C)C)C(C)C)c2ccccc2)c1 the results were HT1080 IDH1KD tx inconclusive, MCF10A rerep inconclusive, KB-3-1 cytotox inactive, HT1080-NT tox inconclusive, KB-V1 cytotox inconclusive and SW480 rereplic inconclusive.
`CCOC(=O)[C@]12Cc3cc(OC)ccc3[C@H]1N(Cc1ccccc1)C(=O)c1cc(F)c(F)cc12` gave HT1080 IDH1KD tx inactive, MCF10A rerep inconclusive, KB-3-1 cytotox inconclusive, HT1080-NT tox inactive, KB-V1 cytotox inconclusive and SW480 rereplic inactive[9.22 µM].
Cc1nn(-c2ccccc2)c2c1CC1(C(=O)N(C)C(=O)N(C)C1=O)C1CCCCN21 (centres undefined) was read as HT1080 IDH1KD tx inactive, MCF10A rerep inactive, KB-3-1 cytotox inactive, HT1080-NT tox inactive, KB-V1 cytotox inactive and SW480 rereplic inactive[9.22 µM].
CCOC(=O)[C@]12Cc3ccccc3[C@H]1N(C)C(=O)c1cc(OC)ccc12 was read as HT1080 IDH1KD tx inconclusive, KB-3-1 cytotox 9.2µM, HT1080-NT tox inconclusive and KB-V1 cytotox 7.3µM.
For CCCNS(=O)(=O)c1ccc(OCC(=O)N2CCN(Cc3ccc4c(c3)OCO4)CC2)c(C)c1 the results were HT1080 IDH1KD tx inconclusive, MCF10A rerep inactive, KB-3-1 cytotox inactive, HT1080-NT tox 12µM, KB-V1 cytotox inactive and SW480 rereplic inactive.
`Cc1ccc2c(c1)CCCN2N=O` gave HT1080 IDH1KD tx inactive, MCF10A rerep inconclusive, KB-3-1 cytotox inactive, HT1080-NT tox inactive, KB-V1 cytotox inactive and SW480 rereplic inactive.

Screens: PubChem, National Center for Advancing Translational Sciences (NCATS)
